Results filed as inconclusive are left out. Entries that show only a call come without a potency. A number with no mark means an inactive call. The source made the active and inactive calls. Calls come from the whole dose curve; as a rule, active = well fitted inhibition curve with a large enough effect; inconclusive = small, poorly fitted or top-dose-only effect; inactive = no such curve, though single readings can be large or run the other way. Where a SMILES comes first, the peptide text is derived from it. Bridges are numbered along the chain shown (N, C = ends). [ ]: non-standard residue; d: D form. The star is where a group is joined. X1 = CCC(C)C(N)C1=NC(C(=O)*)CS1; dOrn = NCCC[C@@H](N)C(=O)O
system: Zika virus NS2B-NS3 protease (linked construct); test: Primary screen NINDS Rhodamine qHTS for Zika virus inhibitors (AID 1347160); settings: purified NS2B-NS3 protease, Rhodamine110 substrate fluorescence; series mostly up to 57.1 µM; note: nearly all actives have a fitted effect of over 55% in size
Excerpt: Avindra Nath, Ph.D., National Institute of Neurological Disorders and Stroke (NINDS), Bethesda, MD
Radhakrishnan Padmanabhan, Ph.D., Georgetown University (GU), Washington D.C.
Zika Virus causes congenital defects, including microcephaly and is associated with Guillain-Barre syndrome, eningoencephalitis and myelitis in infected adult. […] Using a target-based approach, we hope to establish a screening paradigm to uncover novel, cell-active NS2B-NS3 protease (Zika Virus) specific inhibitors from NCATS' collection of small molecules using qHTS.
Four assay panel was created to identify potential Zika Virus inhibitors. Namely, (1) GU unlinked NS2B-NS3 AMC tagged protease qHTS, (2) GU unlinked NS2B-NS3 Rhodamine tagged protease qHTS, (3) NINDS linked NS2B-NS3 AMC tagged protease qHTS, (4) NINDS linked NS2B-NS3 Rhodamine tagged protease qHTS. Active compounds were re-acquired and re-screened to confirm inhibition. Inhibitors were further screened against various confirmatory and counterscreens in dose response format.
Early Translation Branch (ETB)
National Center for Advancing Translational Sciences (NCATS), Rockville, MD
National Institute of Health (NIH), Bethesda, Maryland
For the linked assay, Nath lab (NINDS) provided the purified linked NS2B-NS3 protease which is consists of hydrophilic domain of NS2B linked to the NS3 protease domain by a flexible (-[…]-) linker. Control compound aprotinin is obtained from Thermo Scientific (#78432; Waltham, Massachusetts). Rhodamine110 substrate ([N-Cbz]-Nle-Lys-Arg-Arg-Rhod110-Arg-Arg-Lys-Nle-[N-Cbz]) was purchased from either Genscript or Bachem.
1536-well Protease (Rhodamine110 Substrate) Assay:
Briefly, 3 microL of enzyme (25 nM final concentration), in assay buffer (10 mM Tris-HCl pH 8.0 with 0.01% Tween 20) were dispensed into a 1,536-well solid-bottom black plate (Greiner Bio One, Monroe, NC). Twenty-three nL of compounds (final concentration range 7.28 nM to 114 microM) or control Aprotinin (final concentration range 3.47 nM to 114 microM) were transferred via Wako Pin-tool (Wako Automation, Richmond, VA). Samples were incubated (room temperature, protected from light) for 15 minutes followed by a 1 microL Rhodamine110 substrate addition (1.5 microM final concentration). Plates were then immediately read on a ViewLux High-throughput CCD imager (PerkinElmer, Waltham, MA) equipped with FITC fluorescence optics (480(20) nm excitation, 540(25) nm emission), then incubated (room temperature, protected from light) for 15 minutes (~15% conversion). The change in fluorescence intensity over the 15-minute reaction period was normalized against no-inhibitor and no-enzyme controls and the resulting percent inhibition data were fitted to a 4-parameter Hill equation. Aprotinin was used as intraplate control.
Potency is the fitted concentration of half-maximal effect.

| SMILES | Potency | activity change, negative = inhibition | outcome |
| --- | --- | --- | --- |
| COc1c(C(CC(C)C)OC(C)=O)ccc(Oc2c(O)cc(C)cc2/C=C/C(C)=O)c1C(=O)O (stereo not given) | 11.2 µM (active) | – | – |
| CC1NC(=O)CNC(=O)C(C(C)C)NC(=O)C2CCCN2C(=O)C(C(C)C)NC(=O)C(Cc2c[nH]c3ccccc23)NC1=O (stereo not given) (cyclo(GAWVPV); configuration not given here) | inactive | – | – |
| CC1OC(OC2C(C)OC(OC3C(OC(=O)/C=C/c4ccc(O)cc4)C(CO)OC(OC4(COC(=O)/C=C/c5ccc(O)cc5)OC(CO)C(O)C4O)C3OC3OCC(O)(CO)C3O)C(O)C2O)C(O)C(O)C1O (stereo not given) | inactive | – | – |
| O=C(CCO[C@@H]1O[C@H](CO)[C@@H](O)[C@H](O)[C@H]1O)c1ccc(O)cc1 | inactive | – | – |
| NCCOCCOCCNC(=O)Cc1ccc(Nc2nc(NCc3ccc(F)cc3)nc(NCC3CCCCC3)n2)cc1 | inactive | – | – |
| CC(C)C(=O)O[C@@H]1[C@@H](O)[C@@H](O[C@H]2O[C@H](CO)[C@@H](O)[C@H](O)[C@H]2O)O[C@H](CO)[C@H]1O | inactive | – | – |
| C/C=C1/[C@H](O[C@@H]2O[C@H](CO)[C@@H](O)[C@H](O)[C@H]2O)OC=C(C(=O)OC)[C@H]1CC(=O)O[C@@H]1O[C@H](CO)[C@@H](O)[C@H](O)[C@H]1O | inactive | – | – |
| COC(=O)c1ccc(O[C@@H]2O[C@H](CO)[C@@H](O)[C@H](O)[C@H]2O)c(OC)c1 | inactive | – | – |
| CC12CC34C=CC(=O)C(C)(CCC(=O)O)C3C(CC1C4)O2 (stereo not given) | inactive | – | – |
| Cc1ccc(Sc2cncc3sc(C(N)=O)cc23)cc1 | inactive | – | – |
| C=C(C)C1CC2(CO)C(=CC1=O)CCC(O)C2C (stereo not given) | inactive | – | – |
| CC(=O)c1c(O)cc2c(c1C)C(=O)CC(O)C2 (stereo not given) | inactive | – | – |
| O=C(O)C[C@@H](NC(=O)c1cc(-c2ccc(-c3ccncc3)cc2)cs1)c1ccccc1 | 20 µM (active) | – | – |
| COC1(CC(C)C)NC(=O)C(O)(Cc2ccccc2)NC1=O (stereo not given) | inactive | – | – |
| C[C@@H]1O[C@@H](O[C@H]2[C@H](O[C@H]3[C@H](O[C@H]4CC[C@@]5(C)C(CC[C@]6(C)C5CC=C5[C@@H]7CC(C)(C(=O)O)C[C@@H](O)[C@]7(C)CC[C@]56C)[C@@]4(C)CO)O[C@H](C(=O)O)[C@@H](O)[C@@H]3O)O[C@H](CO)[C@H](O)[C@@H]2O)[C@H](O)[C@H](O)[C@H]1O (stereo not given in full) | inactive | – | – |
| CC(C)=CCCC1(C)Oc2cc3c(c4c2C2C(O4)C(C)(O)CCC21)CN(C(CCC(=O)O)C(=O)O)C3=O (stereo not given) | inactive | – | – |
| C[C@@H]1CC[C@]2(C(=O)O)CC[C@]3(C)C(=CCC4[C@]5(C)C(CC[C@]43C)C(C)(C)[C@@H](O)[C@H](O)[C@@H]5O)C2[C@]1(C)O (stereo not given in full) | inactive | – | – |
| CNC(=O)c1ccc(Nc2ncc(C(F)(F)F)c(NCc3nccnc3N(C)S(C)(=O)=O)n2)cc1 | inactive | – | – |
| COc1ccc(C)c2sc(NC(=O)c3ccncc3)nc12 | inactive | – | – |
| COC(=O)C1=CO[C@@H](O[C@@H]2O[C@H](CO)[C@@H](O)[C@H](O)[C@H]2O)[C@@H]2[C@@H](C)[C@@H](O)C[C@H]12 | inactive | – | – |

| SMILES | Potency | activity change, negative = inhibition | outcome |
| --- | --- | --- | --- |
| O=C(NC[C@H](O)CN1CCc2ccccc2C1)c1cc(NC2COC2)ncn1 | inactive | – | – |
| CC(O)C(O)/C=C/C=C/C(=O)O[C@@H]1C=C2COC(=O)[C@]2(O)[C@@]2(C)CCCC(C)(C)C12 (stereo not given in full) | inactive | – | – |
| CC1C/C=C/C=C\CCCCC(O)C/C=C/C(=O)O1 (stereo not given) | inactive | – | – |
| C=C1[C@@H]2[C@H]3OC(=O)C(=C)[C@@H]3CC[C@@](C)(O)[C@@H]2C[C@@H]1O[C@@H]1O[C@H](CO)[C@@H](O)[C@H](O)[C@H]1O | inactive | – | – |
| Nc1nonc1C(=Nc1ccc(F)c(Cl)c1)NO | inactive | – | – |
| CN1CCC(c2c[nH]c3ccc(NC(=O)c4ccc(F)cc4)cc23)CC1 | inactive | – | – |
| OCCc1ccc(O[C@@H]2O[C@H](CO)[C@@H](O)[C@H](O)[C@H]2O)c(O)c1 | inactive | – | – |
| CC1=C(CC(=O)O)c2cc(F)ccc2C1=Cc1ccc(S(C)(=O)=O)cc1 | inactive | – | – |
| CC1(C)CC2C(C1)C1(C)CCC13OC3(CO)C2O (stereo not given) | inactive | – | – |
| CC1=CCC2C(C)(CO)CCCC2(CO)C1CO (stereo not given) | 15.8 µM (active) | – | – |
| CC(=O)OC[C@@]12[C@H](O)C[C@@H](C)[C@]3(C[C@@H](c4ccoc4)OC3=O)[C@H]1C[C@H](O)C[C@]21CO1 | inactive | – | – |
| C=CC(C)(O)CC/C=C(/C)C(=O)OC1C(OC2OCC(OC3OC(CO)C(O)C(O)C3O)C(OC3OCC(O)C(OC4OC(C)C(O)C(O)C4O)C3O)C2O)COC(OC(=O)C23CCC(C)(C)CC2C2=CCC4C5(C)CCC(OC6OC(CO)C(OC7OC(CO)C(O)C(OC8OCC(O)C(O)C8O)C7O)C(O)C6O)C(C)(C)C5CCC4(C)C2(C)CC3O)C1O (stereo not given) | – | 4.71% [at 10.7 µM] | – |
| OC[C@H]1O[C@@H](OC(CCCCc2ccc(O)cc2)CCc2ccc(O)cc2)[C@H](O[C@@H]2OC[C@](O)(CO)[C@H]2O)[C@@H](O)[C@@H]1O (stereo not given in full) | inactive | – | – |
| C[C@@H]1O[C@@H](O[C@@H]2[C@@H](O)[C@H](O[C@@H]3[C@@H](O)[C@@H](O)[C@H](O[C@H]4[C@H](OC(=O)[C@]56CCC(C)(C)C[C@H]5C5=CCC7[C@@]8(C)C[C@H](O)[C@H](O[C@@H]9O[C@@H](C)[C@H](O)[C@@H](O)[C@H]9O)[C@@](C)(CO)C8CC[C@@]7(C)[C@]5(C)C[C@H]6O)O[C@H](C)[C@H](O)[C@@H]4O)O[C@H]3C)OC[C@H]2O)[C@H](O)[C@H](O)[C@H]1O (stereo not given in full) | – | 4.29% [at 10.7 µM] | – |
| CC(C)C1=CCC(C)(O)C(OC2OC(CO)C(O)C(O)C2O)C1 (stereo not given) | 10 µM (active) | – | – |
| CCn1cc(C2=NOC(C(=O)Nc3c(C)n(C)n(-c4ccccc4)c3=O)C2)c(C)n1 (stereo not given) | inactive | – | – |
| CC(=O)c1cnc2ccc(-c3cc(Cl)c(O)c(Cl)c3)nc2c1NC1CCC(CN(C)C)CC1 (stereo not given) | – | – | inactive; activator [at 10.7 µM] |
| CC1=CC(=O)C2C(C)(C)CC(O)CC2(C)C1CO (stereo not given) | inactive | – | – |
| CCC(C)C(N)C1=NC(C(=O)N[C@@H](CC(C)C)C(=O)N[C@H](CCC(=O)O)C(=O)N[C@H](C(=O)N[C@H]2CCCCNC(=O)[C@H](CC(N)=O)NC(=O)[C@@H](CC(=O)O)NC(=O)[C@H](Cc3cnc[nH]3)NC(=O)[C@@H](Cc3ccccc3)NC(=O)[C@H]([C@@H](C)CC)NC(=O)[C@@H](CCCN)NC2=O)[C@@H](C)CC)CS1 (stereo not given in full) (X1-L[dE]IK[dOrn]I[dF]H[dD]N; lactam 4-C) | inactive | – | – |
| C=CC1C(O[C@@H]2O[C@H](CO)[C@@H](O)[C@H](O)[C@H]2O)OC=C(C(=O)OC)C1Cc1nccc2c1[nH]c1ccccc12 (stereo not given in full) | inactive | – | – |

Reference: PubChem BioAssay (NCATS)
